The structures appear in SMILES notation. Out of some 69,000 compounds screened, about 8,600 (12%) showed an effect of 50% or more. This excerpt belongs to a sample that is enriched for strong results.

The test system of this assay is Plasmodium berghei. In words: Screen against P. berghei liver stage (PbLuc), transformed with Luciferase, at 10uM. To be noted: tested at 10 uM. In kind it is functional, HepG2.
Consider `CN(C)C(=O)C1SCCc2ccccc21` (stereo not given), for which the INHIBITION stood at 38.9%.

In the case of `CC(=O)N(C)CCCc1cc(-c2ccccc2)no1`, the INHIBITION is 24.75%.

Consider `COCc1nc(N(C)C)ncc1C(=O)NC(C)C`, for which the INHIBITION turned out to be -1.58%.

Turning to `CN(Cc1cc2n(n1)CCN(C(=O)c1cccnc1)C2)Cc1nccs1`, the INHIBITION is listed as -10.6%.

For `Cc1cnn(CC2CCCN2C(=O)CCc2c(C)nn(C)c2C)c1` (stereo not given), the INHIBITION is 0.825%.

`Cc1nc(C)n(CC2CCCCN2CCOc2ccc(C#N)cc2)n1` (stereo not given): the INHIBITION was 42%.

Turning to `O=C(O)c1nnn(-c2cc(F)cc(F)c2)c1-c1ccncc1`, the INHIBITION is 16.8%.

Turning to `CS(=O)(=O)c1ccc(-c2cnc(C3CCCN3)cn2)cc1` (stereo not given), the INHIBITION was 45.95%.

Consider `Cc1cc(CCC(=O)O)nc(C2CCCN2c2ccnc(C)n2)n1` (stereo not given), for which the INHIBITION was 50.8%.

Regarding `Cc1ccnc(C(=O)N2C[C@@H]3CN(S(C)(=O)=O)CCO[C@@H]3C2)c1`, the INHIBITION was found to be 48.2%.

In the case of `CC(C)C(CCO)NC(=O)Nc1ccc(-c2csnn2)cc1` (stereo not given), the INHIBITION was determined as -6.39%.

For `Cc1ccc(N2CCCN(C(=O)CC3C=CCC3)CC2)nn1` (stereo not given), the INHIBITION is -0.113%.

As for `Nc1nc2c(c(N3CCN(C(=O)c4cccs4)CC3)n1)CCCC2`, the INHIBITION worked out at 72.5%.

`Cc1noc(C)c1CN1CCC2(CC1)NC(=O)CC2c1ccccc1` (stereo not given): the INHIBITION is 65.7%.

Turning to `OC1CCN(Cc2c(-c3ccco3)[nH]c3ncccc23)CC1`, the INHIBITION is listed as 32.3%.

Turning to `COc1ccc(CN2CCCN(c3cc(C(N)=O)ccn3)CC2)cc1`, the INHIBITION was found to be -18.7%.

As for `CN(C)S(=O)(=O)N1CC[C@]2(O)CCN(c3cc(C#N)ccn3)C[C@@H]2C1`, the INHIBITION is 36.5%.

Regarding `CCC(C)(C)n1nnnc1C(c1cccs1)N1CCc2ccccc2C1` (stereo not given), the INHIBITION worked out at 51.4%.

Regarding `CN1CCCC(C(=O)N2CCC(Oc3ccc(C#N)cn3)CC2)C1` (stereo not given), the INHIBITION was 74.4%.

For `O=C(CCNc1ncccn1)N1CCCC(n2ccnc2)C1` (stereo not given), the INHIBITION is 21.1%.

As to `CN(Cc1ccncc1)C(=O)Nc1cnn(CC2CCCO2)c1` (stereo not given), the INHIBITION was -5.53%.

In the case of `COc1ccc2c(c1)OC1(CCN(Cc3ccc(C)cc3)CC1)CC2=O`, the INHIBITION amounted to 31.2%.

Regarding `CCC(Cn1ccnc1)n1cnc2c(C)csc2c1=O` (stereo not given), the INHIBITION is reported as 14.9%.

As for `O=C(CC1CCCC1)N1C[C@@H]2CCN(c3cccnc3)C[C@@H]2C1`, the INHIBITION is listed as 60.7%.

Take `CC1CN(Cc2noc(C3CC3)n2)CCN1Cc1nccn1C` (stereo not given): the INHIBITION came to 55.9%.

For the compound `NC(=O)CN1CCC(NC(=O)COCCOc2ccccc2)CC1`, the INHIBITION turned out to be 31.6%.

As to `CNc1nc2c(c(C(=O)N3CCCC3)n1)CN(C(=O)CCSC)CC2`, the INHIBITION is -36.6%.

As for `Cc1cccc(S(=O)(=O)NCC(C)N2CCN(C)CC2)c1Cl` (stereo not given), the INHIBITION is -38.2%.

Turning to `CC(=O)N1CCC2(CC1)CN(C(C)C)c1ccc(F)cc12`, the INHIBITION was 12.2%.

`CN(C(=O)CC1=CCCCC1)C1CCCN(C2Cc3ccccc3C2)C1` (stereo not given): the INHIBITION came to 28.3%.

As to `Cn1ccc(CN2CCCC23CCN(Cc2cccc(F)c2)CC3)n1`, the INHIBITION turned out to be 56.6%.

In the case of `COCCNC(=O)[C@H]1CN(Cc2scnc2C)C[C@H]2OCC[C@@H]12`, the INHIBITION turned out to be -44.8%.

For `O=C(c1cccc2ccnn12)N1CCC[C@H]1CN1CCCC1`, the INHIBITION is reported as 19.8%.

For the compound `O=C(NCCNc1ccc(C(F)(F)F)cn1)c1ccc(Br)cc1`, the INHIBITION came to -18%.

As to `CCn1nc(C)cc1C(=O)N1CC[C@H](OC)[C@H]2CN(CC3CC3)C[C@H]21`, the INHIBITION is given as -6.39%.

In the case of `CCNC(=O)C1CCN(Cc2ccc(C(=O)Nc3cnns3)cc2)C1` (stereo not given), the INHIBITION worked out at 12.2%.

As for `Cc1cc(C)c2nc(CNCCNS(C)(=O)=O)cc(O)c2c1`, the INHIBITION was 43.9%.

Turning to `O=C(Cn1ccnc1)N1C[C@@H]2CC[C@H](Oc3ccccc3)[C@@H]2C1`, the INHIBITION is 24.5%.

For `Cc1ccc(CN2CCn3c(CN4CCN(C)CC4)cnc3C2C)s1` (stereo not given), the INHIBITION is 24.3%.

As for `CC(C)C[C@H](N)c1nnc(SCC(N)=O)o1`, the INHIBITION is listed as -21.4%.

Take `CN1CC(Oc2ccccc2)=NC(SCC(=O)c2ccccc2)=N1`: the INHIBITION is 1.98%.

In the case of `CC(C)[C@H](NC(=O)N1CCC(Cc2ccccc2)CC1)C(=O)O`, the INHIBITION amounted to 31.3%.

Consider `Cc1ccc(OCc2occc2C(=O)N2CCCCC(N)C2)cc1` (stereo not given), for which the INHIBITION was determined as 11.8%.

Take `Cc1ccc(CN2CCN(C(=O)c3ccc(Br)o3)CC2)cc1`: the INHIBITION was determined as 92.8%.

In the case of `O=C(NC1CCCN(CCc2ccccc2)C1)c1cnccn1` (stereo not given), the INHIBITION is recorded as -0.29%.

Take `Cc1nc2n(n1)CC(NCc1nc(C)c(C)o1)CC2` (stereo not given): the INHIBITION is given as -67.9%.

Consider `CS(=O)(=O)NCC1CCCCN1C(=O)c1ccc(Br)s1` (stereo not given), for which the INHIBITION amounted to -50.5%.

Regarding `O=C(Cn1cc(Cl)cn1)N1CCCC(c2cc3ccccc3cn2)C1` (stereo not given), the INHIBITION was determined as 24.4%.

Turning to `CC(=O)N[C@@H]1CN(C(=O)c2csc(C(C)C)n2)C[C@H]1C(C)C`, the INHIBITION is on record as 9.87%.

Take `CN1C(=O)CC(C(=O)O)C12CCN(Cc1ccc(Cl)cc1F)CC2` (stereo not given): the INHIBITION came to 7.84%.

For `Cc1ccc(NC2CCN(C(=O)c3n[nH]c4ccccc34)CC2)nn1`, the INHIBITION turned out to be 11%.

Take `O=C(c1nn[nH]c1Nc1ccc(Cl)cc1)N1CCSCC1`: the INHIBITION is on record as 11.8%.

`CC(C)N(C(=O)Cn1c(-c2ccco2)cc2cccnc21)C(C)C`: the INHIBITION is listed as 39.3%.

For the compound `Cc1ccc(C(C(=O)O)N2CCCN(Cc3ccccn3)CC2)c(F)c1` (stereo not given), the INHIBITION is on record as -1.49%.

On to `CCOc1ccccc1C(CC(=O)Nc1ccccn1)NC(C)=O` (stereo not given), for which the INHIBITION is recorded as -10.45%.

Regarding `CCc1noc(C(C)N2CCN(Cc3noc(C4CC4)n3)CC2)n1` (stereo not given), the INHIBITION was determined as 65.7%.

For `CCC1c2ccccc2CCN1CCCS(C)(=O)=O` (stereo not given), the INHIBITION was 50.6%.

For the compound `COCCc1noc(CN2CCCCC2Cn2cncn2)n1` (stereo not given), the INHIBITION is 10.675%.

Take `Cc1ccc(OCC(C)NC(=O)CN(C)c2ccc(C#N)cn2)cc1` (stereo not given): the INHIBITION is given as 8.38%.

For the compound `CCCn1nccc1-c1cc(C2CCN(C(C)=O)CC2)ccn1`, the INHIBITION worked out at 12.3%.

Regarding `CCOc1ccccc1C(=O)NCCC(O)c1ccoc1` (stereo not given), the INHIBITION is on record as 85.5%.

Take `CCc1cc(N(C)Cc2ccncn2)n2nc(C)c(C)c2n1`: the INHIBITION is 42.3%.

Turning to `Cc1nc(NCc2nnc(C)n2C)c2c(CC(C)C)csc2n1`, the INHIBITION stood at 46.6%.

Take `CCOCC(O)CN1CCN(C(=O)Cc2ccccc2Cl)CC1` (stereo not given): the INHIBITION came out at 25.6%.

Consider `COc1ccccc1CC(=O)NS(=O)(=O)c1ccc(NC(C)=O)cc1`, for which the INHIBITION was found to be -14%.
